This is an account of results in paper PMC7819943, “Rice protein-binding microarrays: a tool to detect cis-acting elements near promoter regions in rice”.

Whole data set: some 68,000 sequences, median “fluorescence intensity (a.u.)” near 9,100, cut for the highest 2% near 16,000. This is one part of a sample in which the highest values are shown more often than they occur.

OsWRKY34, sequence (Q0JBA9 entry or part of it): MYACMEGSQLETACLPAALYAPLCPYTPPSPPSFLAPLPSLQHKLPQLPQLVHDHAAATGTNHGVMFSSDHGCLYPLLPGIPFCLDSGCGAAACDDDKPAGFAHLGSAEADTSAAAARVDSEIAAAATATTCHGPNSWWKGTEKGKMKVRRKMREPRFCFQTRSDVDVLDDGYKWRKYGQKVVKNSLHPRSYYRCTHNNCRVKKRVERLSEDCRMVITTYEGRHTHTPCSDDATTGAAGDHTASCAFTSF

The assay concerns the target OsWRKY34 (Oryza sativa, UniProt Q0JBA9 1-250). As to the kind of experiment: protein-binding microarray (RPBM); PBS, 2% BSA, 51.3 ng/ul salmon testes DNA, 50 uM zinc acetate, 200 nM TF, 25 C, 1 h; high values mean tight binding. To be noted: protein: recombinant; tags: N-terminal polyhistidine and DsRed monomer fusion (pET32a); label: CyDye5-dUTP incorporated in the synthesized complementary strand; 3' TTTTT single-stranded linker to array surface; dsDNA, one strand shown. Put shortly: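 Using Ni–NTA, transcription factors fused N-terminally to polyhistidine and DsRed were purified after expression in E. coli BL21-CodonPlus. These were incubated at 200 nM with a blocked, double-stranded custom Agilent array for 1 h at 25 °C in a buffer containing 50 µM zinc acetate, and the array was washed. The binding signal is per-feature fluorescence intensity (arbitrary units) on an Axon 4000B scanner.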
As for “CAGGGGTGGGTGTTAGCTGTTGTGCAAGAAGTGGTGTTTGCGGAGTCACCTAGTGCAG”, the binding signal is 10600 fluorescence intensity (a.u.).
Regarding “GTTGACGTCTCCCAAGTGCCACACCCGCCGCCACGTCACTCGGAGTCACCTAGTGCAG”, the binding signal was 8880 fluorescence intensity (a.u.).
As for “CGCCGTTGACTTTTTGTTTAACGTTTGACCATTTGTCTTACGGAGTCACCTAGTGCAG”, the binding signal is 24400 fluorescence intensity (a.u.).
In the case of “GGCTGTTGTTTTTCCTTGTTATTCTTTCAGTAAGATATTTCGGAGTCACCTAGTGCAG”, the binding signal was 12800 fluorescence intensity (a.u.).
Regarding “AGTGGTGCATTCTGTTTTTTTATATATTATTATTTGTTTACGGAGTCACCTAGTGCAG”, the binding signal was 9050 fluorescence intensity (a.u.).
In the case of “GGTTTGGGGTGGTTTATTGTACAATAAAGATAAAGTTACCCGGAGTCACCTAGTGCAG”, the binding signal was 19000 fluorescence intensity (a.u.).
With “ACGTGTACGGCGCGGGGTGGAGGTGAGGGGTGGTGGGGCCCGGAGTCACCTAGTGCAG” the figure was 18000 fluorescence intensity (a.u.).
“CTGCTGCCGCCGCCTCCTGGCCGCCGCCGCGGCGAGCGCGCGGAGTCACCTAGTGCAG”: the binding signal was 8280 fluorescence intensity (a.u.).
Consider “TTGCTAAAAAGTCAACGGTGTCAAATATTTCGAAACGGAGCGGAGTCACCTAGTGCAG”, for which the binding signal is 12300 fluorescence intensity (a.u.).
With “TTTCTTGGTTCCTGTGTCTAAGCCAGCTGTAAACTTACAACGGAGTCACCTAGTGCAG”, the binding signal was 8450 fluorescence intensity (a.u.).
Regarding “ACCTTTCTCACTACACGCCATTCCGCTCGCGTCCAATTGTCGGAGTCACCTAGTGCAG”, the binding signal was 10100 fluorescence intensity (a.u.).
On to “CGAGTCTTTTGTGCGGGTGGTTGGGGCGTGGGCGGTGGCGCGGAGTCACCTAGTGCAG”, for which the binding signal is 23100 fluorescence intensity (a.u.).
With “GCGGTGCAGGGCGGTGGCGGCGGCGGGTGGGGCGGTGGCGCGGAGTCACCTAGTGCAG” the figure was 20900 fluorescence intensity (a.u.); with “CTATTCTTGTGTTTTTTTCTATGTTTAATCCTATGTTTTACGGAGTCACCTAGTGCAG”, 16600 fluorescence intensity (a.u.); with “CACTCGCCACCGCCGCCCACCCGCAACTGCCGCCGACTCCCGGAGTCACCTAGTGCAG”, 10800 fluorescence intensity (a.u.).
Consider “CCCAAATCCATCCAGCCCGTCGCCGCCCGCCGCCCGCCGCCGGAGTCACCTAGTGCAG”, for which the binding signal is 8860 fluorescence intensity (a.u.).
Regarding “ATGGATCATGGATGGCTCCCGTTGTCATTGTCGCGTCGTCCGGAGTCACCTAGTGCAG”, the binding signal was 9810 fluorescence intensity (a.u.).
Turning to “ATAGATGACGCCGTTGATTTTTTCTCACATGTTTGACCGTCGGAGTCACCTAGTGCAG”, the binding signal was 15600 fluorescence intensity (a.u.).
For the sequence “TCTCTCTCTCTCTCTCTTCTCTTCTCTTTGTTTTCTTGTTCGGAGTCACCTAGTGCAG”, the binding signal was 9940 fluorescence intensity (a.u.).
Turning to “ATATTCTCATTTTCAGTCTGTTGCACTAATTTTGCTATTTCGGAGTCACCTAGTGCAG”, the binding signal was 12800 fluorescence intensity (a.u.).
“CGAGGTGTGTCTCTCTCCCGTTCACCCGTCCGTATCCTTCCGGAGTCACCTAGTGCAG”: the binding signal was 11100 fluorescence intensity (a.u.).
“GCGCAAACGCTCGAATTTTTGGTTTTGATCCATATGCATACGGAGTCACCTAGTGCAG”: the binding signal is 8580 fluorescence intensity (a.u.).
Take “AGAGTTCTTATCCTAGTTTTTCCAACTCACTTATCTCGTTCGGAGTCACCTAGTGCAG”: the binding signal is 10900 fluorescence intensity (a.u.).
Turning to “TCCAGAAGACACCCGCCTGCTCCACTGCCGTTCCTGTCGACGGAGTCACCTAGTGCAG”, the binding signal is 9120 fluorescence intensity (a.u.).
With “GTTCTCTAGCCGCTTGTGATACTCGCAATCCTAAACCACGCGGAGTCACCTAGTGCAG”, the binding signal is 8410 fluorescence intensity (a.u.).
As to “AGTAGCATTTGTTGACTTGTTGTATTCTTCTAGCCTTTTTCGGAGTCACCTAGTGCAG”, the binding signal is 13800 fluorescence intensity (a.u.).
Regarding “ATTCTAGTAGTAGTTGTTTATCTTTGTTCTGTTGTTTCTTCGGAGTCACCTAGTGCAG”, the binding signal was 8520 fluorescence intensity (a.u.).
As to “CGCGGGGAGGGAGGGAGGGAAGGAGAGGAGGAAGAGGATGCGGAGTCACCTAGTGCAG”, the binding signal was 9410 fluorescence intensity (a.u.).
On to “TGTTTTTTTTCTTTCCGTATCTTTTTCTTTTTTTGGTTTTCGGAGTCACCTAGTGCAG”, for which the binding signal is 19700 fluorescence intensity (a.u.).
Take “TTAATTTTTTTCTCATTTGTGCGTCCTATGGTCAAGCGTCCGGAGTCACCTAGTGCAG”: the binding signal is 8490 fluorescence intensity (a.u.).
Consider “TACCGGTTAAAACGCCCAAGTCAGTGGCTCTCGTCCTCCTCGGAGTCACCTAGTGCAG”, for which the binding signal is 8860 fluorescence intensity (a.u.).
With “CATCAGTTGGCGATTCCCGCTGTATCCTAGAATCTGCTGACGGAGTCACCTAGTGCAG” the figure was 65000 fluorescence intensity (a.u.); with “ACGCCGTTGACTTTTTTAAACATGTTTAACCGTTCATCTTCGGAGTCACCTAGTGCAG”, 47400 fluorescence intensity (a.u.).
Consider “TTTTACCAACTTTCTTAATACTCGTGTCCACCTAAAAAATCGGAGTCACCTAGTGCAG”, for which the binding signal was 8440 fluorescence intensity (a.u.).
As for “TGGTGGTGGTGGTGGCTGTAGTGTGGAGGTGGTGGGGAGTCGGAGTCACCTAGTGCAG”, the binding signal is 16700 fluorescence intensity (a.u.).
Next, “ACTTGCCTTGTTTCTTGTTCTTGTTCATTTCGACCGTTGTCGGAGTCACCTAGTGCAG”: 17100 fluorescence intensity (a.u.); “AAAATTTTTCTATTCAATTCTTTTCGTTTTTGGACCTCTCCGGAGTCACCTAGTGCAG”: 8660 fluorescence intensity (a.u.); “GTTGGGCTTCCTTATTGGGTTGGGCTACCTGTCTGATTTTCGGAGTCACCTAGTGCAG”: 16600 fluorescence intensity (a.u.).
On to “CGGCGCGGCGGAAGGAGGAGGGGTGGTGGATTCGTAGGGGCGGAGTCACCTAGTGCAG”, for which the binding signal is 14600 fluorescence intensity (a.u.).
Take “GAAATGTGGGAGGGGTTTTCTTACAAATGTTATATAGACACGGAGTCACCTAGTGCAG”: the binding signal was 13900 fluorescence intensity (a.u.).
With “CACACAGCATCGTTTGGATTAATCACCGAACCGATCGACCCGGAGTCACCTAGTGCAG” the figure was 8400 fluorescence intensity (a.u.).
With “GAGGAGGGACTCGGGGCGGGAGGAAGACGGCGAGGAGGGGCGGAGTCACCTAGTGCAG” the figure was 16500 fluorescence intensity (a.u.).
